Results filed as inconclusive are left out. A number with no mark means an inactive call. The source made the active and inactive calls. The call rests on the fitted dose curve; in most records, active means well fitted inhibition curve with a large enough effect; inconclusive means small, poorly fitted or top-dose-only effect; inactive means flat fitted curve, though single readings scatter.
System: KB-3-1
Assay: Cytotoxic Profiling of Annotated Libraries Using Quantitative High-Throughput Screening (AID 1296008); further: nearly all actives have a fitted effect of over 60% in size
Details: Five cell lines viability, CellTiter-Glo ATP luminescence, 48-72 h; max response: stronger effect = lower value
In short: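 Compounds were pin-transferred onto cells and incubated 48 or 72 hr at 37 degree Celsius, 95% humidity. CellTiter-Glo was added, plates sat 10 min at room temperature, then ATP-coupled luminescence was imaged as the viability read-out.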
On the % scale 0 is the no-effect control and ±100 the full control effect; potency means the concentration at half of the fitted maximal effect.

| Structure (SMILES) | max response | outcome | Potency |
| --- | --- | --- | --- |
| C=C1CC[C@H]2[C@@](C)(CCC(O)[C@@]2(C)CO)[C@@H]1CCC1=CCOC1=O (some centres undefined) | -26.3% |  |  |
| CC1CCCCN1S(=O)(=O)c1ccc(N2CCCC2=O)cc1 (centres undefined) | -2.83% |  |  |
| CC(C)c1ccc2c(c1)C(=O)CC1[C@@](C)(C(=O)O)CCC[C@]21C (some centres undefined) | -10.5% |  |  |
| C/C(=C\CCC1(C)C2CCC(C2)C1(C)O)C(=O)O (centres undefined) |  | inactive |  |
| COC(C(=O)N1Cc2[nH]nc(NC(=O)c3ccc(N4CCN(C)CC4)cc3)c2C1)c1ccccc1 (centres undefined) |  |  | 8200 nM (active) |
| COC(=O)C[C@H]1C(C)(C)[C@H](OC(C)=O)C2CC3=C4CC(=O)O[C@@H](c5ccoc5)[C@]4(C)CCC3[C@@]1(C)C2=O (some centres undefined) | 4.19% |  |  |
| CC(=O)O[C@@H]1[C@@H](O)[C@H](C)O[C@@H](O[C@H]2[C@@H]3C=CO[C@@H](O[C@@H]4O[C@H](CO)[C@@H](O)[C@H](O)[C@H]4O)[C@@H]3[C@@]3(CO)O[C@@H]23)[C@@H]1OC(=O)/C=C/c1ccccc1 | -1.35% |  |  |
| CC(C)C(=O)OC[C@H]1O[C@H](O[C@H]2O[C@H](CO)[C@@H](O)[C@H](O)[C@H]2O)[C@H](O)[C@@H](O)[C@@H]1O |  | inactive |  |
| C[C@@H]1C(=O)OC[C@H]2C(C(=O)O)=C[C@@H]3CC(C)(C)C[C@]312 | 5.81% |  |  |
| CC1COC2(OC3CC4C5CC(O[C@@H]6O[C@H](C)[C@@H](O[C@@H]7O[C@@H](C)[C@H](O)[C@@H](O)[C@H]7O)[C@H](O)[C@H]6O)C6CC(O)CCC6(C)C5CCC4(C)C3C2C)C(O)C1 (some centres undefined) | 7.16% |  |  |
| N#Cc1cc(F)cc(-c2nc(-c3ccccn3)no2)c1 | -6.38% |  |  |
| CC/C=C/CC1=C(CCCCC(CCC(=O)O)OC(C)=O)CCC1=O (centres undefined) | -6.15% |  |  |
| Cc1cc2c(c(=O)[nH]1)OC(C(O)CC(C)C)O2 (centres undefined) | -1.2% |  |  |
| CC(C)(O)C1CCC(C)(C2CCC3(C)C4CCC5C(C)(C(=O)OC6OC(CO)C(O)C(O)C6O)C(O)CC(O)C56CC46CCC23C)O1 (centres undefined) | -9.11% |  |  |
| C/C=C(\C)C(=O)O[C@H]1[C@@H](O[C@]2(COC(=O)CC(C)C)O[C@H](COC(=O)C(C)CC)[C@@H](OC(C)=O)[C@@H]2O)O[C@H](COC(C)=O)[C@@H](O)[C@@H]1O (some centres undefined) | 6.8% |  |  |
| C=C[C@H]1[C@H](O[C@@H]2O[C@H](CO)[C@@H](O)[C@H](O)[C@H]2O)OC=C(C(=O)OC)[C@H]1CC(=O)O | -3% |  |  |
| C/C=C1\[C@H](O[C@@H]2O[C@H](CO)[C@@H](O)[C@H](O)[C@H]2O)OC=C(C(=O)OC)[C@H]1CC(=O)OC[C@H]1O[C@@H](OCCc2ccc(O)cc2)[C@H](O)[C@@H](O)[C@@H]1O | 1.44% |  |  |
| C=CC1(C)C=C2C(=O)OC(=O)C3=C(CCCC3(C)C)C2(O)CC1 (centres undefined) | 7.97% |  |  |
| COc1ccc(N(C)c2nc(C)nc3ccccc23)cc1 |  |  | 5.2 nM (active) |
| Cc1cn(C2C=CC(CO)O2)c(=O)[nH]c1=O (centres undefined) | 6.19% |  |  |

| Structure (SMILES) | max response | outcome | Potency |
| --- | --- | --- | --- |
| CC1(C)CC[C@]2(C(=O)O[C@@H]3O[C@H](CO)[C@@H](O)[C@H](O)[C@H]3O)CC[C@]3(C)C(=CCC4[C@@]5(C)C[C@@H](O)[C@H](O)[C@@](C)(CO)C5CC[C@]43C)C2[C@@H]1O (some centres undefined) |  | inactive |  |
| C/C(=C\C=C\C(C)C1CCC2(C)C3CCC4C(C)(C)C(=O)CCC45CC35CCC12C)C(=O)O (centres undefined) | -3.21% |  |  |
| C=C1CC2C(C)(CCC(=O)O)C(C(C)(C)O)CCC2(C)C2C(=O)OC(C)(C(=O)OC)C(=O)C12C (centres undefined) |  | inactive |  |
| O=C(O)c1cccc(S(=O)(=O)N2CCc3ccccc3C2)c1 | 0.457% |  |  |
| Cc1cccc(-c2[nH]c(Cc3cccc(C(N)=O)c3)nc2-c2ccc3nccnc3c2)n1 | -5.51% |  |  |
| CCOC(=O)c1cc(C#N)c(N2CCC(C(=O)NS(=O)(=O)Cc3ccccc3)CC2)nc1C |  | inactive |  |
| CC1=CC(=O)CC2C1(O)CCC(C)C21CC(c2ccoc2)OC1=O (centres undefined) | -1.68% |  |  |
| CC1CCC2(C=O)C(CO)=CCCC2C1(C)CC(=O)O (centres undefined) | 2.85% |  |  |
| CCOc1ccc(NC(=S)N2CCC(C(O)(c3ccccc3)c3ccccc3)CC2)cc1 |  | inactive |  |
| COc1ccc(/C=C/C(=O)O[C@@H]2[C@@H](O)[C@@H](O)[C@H](O[C@@H]3C=C(CO)[C@H]4[C@H](O[C@@H]5O[C@H](CO)[C@@H](O)[C@H](O)[C@H]5O)OC=C[C@H]43)O[C@H]2C)cc1O | -14.4% |  |  |
| COc1ccc(-c2ccc(-c3cn(C(=O)N4CCCCC4c4ccccc4)nn3)cc2)cc1 (centres undefined) | -8.19% |  |  |
| O=C1NC(Cc2c[nH]c3ccccc23)C(=O)NC1Cc1cnc[nH]1 (centres undefined) |  | inactive |  |
| C[C@@H]1CC[C@]2(C(=O)O[C@@H]3O[C@H](CO)[C@@H](O)[C@H](O)[C@H]3O)CC[C@]3(C)C(=CCC4[C@@]5(C)C[C@@H](O)[C@H](O)[C@](C)(C(=O)O)C5CC[C@]43C)[C@@H]2[C@]1(C)O (some centres undefined) | 5.29% |  |  |
| COC(=O)CCC(=O)OC[C@]1(C)CCC[C@@]2(C)C3CC[C@]4(C)C=CC3(CCC12)C4 (some centres undefined) | 2.37% |  |  |
| C[C@H]1CC[C@@H]2N(C1)C[C@@H]1[C@H]([C@@H](O)[C@H](O)[C@]3(O)[C@H]1C[C@@]14OC5(O)[C@@H](C[C@@H](O)[C@@H]31)[C@]4(C)CC[C@@H]5O)[C@]2(C)O |  | inactive |  |
| CC(=O)CC1CCC(C(C)C(=O)OCC(O)CO)O1 (centres undefined) |  | inactive |  |
| C[C@@H]1C[C@@H]2O[C@H]2/C=C\C=C\C(=O)Cc2c(Cl)c(O)cc(O)c2C(=O)O1 |  |  | 2270 nM (active) |
| Cc1nc(NC(=O)N2CCCC2C(N)=O)sc1-c1csc(C(C)(C)C)n1 (centres undefined) |  | inactive |  |
| CC1(C)CC[C@]2(C(=O)O[C@@H]3O[C@H](CO)[C@@H](O)[C@H](O)[C@H]3O)CC[C@]3(C)C(=CCC4[C@@]5(C)CC[C@H](O[C@@H]6O[C@H](C(=O)O)[C@@H](O)[C@H](O)[C@H]6O)C(C)(C)C5CC[C@]43C)C2C1 (some centres undefined) | 6.58% |  |  |

Reference: PubChem BioAssay (NCATS)
